Experimental data taken from PubChem BioAssay (Tox21).
Inconclusive results are not listed. The source made the active and inactive calls. Calls follow the shape of the dose curve; as a rule, active = well fitted curve in the direction sought with a large enough effect in the repeat runs; inconclusive = weak or mixed curves; inactive = no such curve, though single readings can be large; an effect the other way counts as inactive or inconclusive.

What was measured:
[1] = A CellTox Green Cytotoxicity Assay to monitor cytotoxicity in HepG2 cells - 0 hour (AID 1224882); also: nearly all actives have a fitted effect of over 35% in size
How it was run: (§1)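 First, HepG2 cells (600/well) mixed with reagent were plated; second, after 5 h at 37 C they received compounds via pintool; third, fluorescence was measured at 0 h through 40 h at 8 h intervals.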

[2] = A CellTox Green Cytotoxicity Assay to monitor cytotoxicity in HepG2 cells - 32 hour (AID 1224883); also: nearly all actives have a fitted effect of over 50% in size
How it was run: as §1

[3] = A CellTox Green Cytotoxicity Assay to monitor cytotoxicity in HEK293 cells - 8 hour (AID 1224884); also: nearly all actives have a fitted effect of over 35% in size
How it was run: (§2)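 Dead-cell fluorescence measured kinetically: asymmetric cyanine dye, HEK293, 600 cells/well, 5 h settle, 23 nL cpd/DMSO, 37 C, reads 0–40 h every 8 h.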

[4] = qHTS RealTime-Glo MT Cell Viability Assay in HepG2 cells - 16 hour (AID 1224885); also: nearly all actives have a fitted effect of over 50% in size
How it was run: (§3)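 Luminescence read-out: viable HepG2 cells reduce a prosubstrate to a NanoLuc substrate, giving a signal proportional to live cell number. Reads taken at 0, 8, 16, 24, 32 and 40 h of compound exposure at 37 C.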

[5] = qHTS RealTime-Glo MT Cell Viability Assay in HEK293 cells - 24 hour (AID 1224886); also: top concentration of the series differs between compounds; nearly all actives have a fitted effect of over 50% in size
How it was run: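 Nonlytic real-time viability readout: viable cells convert prosubstrate to NanoLuc substrate, giving luminescence proportional to live cell number. HEK293, 600 cells/well, compound added after 5 h, continuous culture at 37 C.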

[6] = qHTS RealTime-Glo MT Cell Viability Assay in HEK293 cells - 8 hour (AID 1224887); also: top concentration of the series differs between compounds; nearly all actives have a fitted effect of over 50% in size
How it was run: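 600 HEK293 cells per well, dispensed already mixed with RealTime-Glo MT reagents. Compound dosing came 5 h later. The same wells were read for luminescence at 0, 8, 16, 24, 32 and 40 h of exposure at 37 C.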

[7] = qHTS RealTime-Glo MT Cell Viability Assay in HepG2 cells - 0 hour (AID 1224889); also: nearly all actives have a fitted effect of over 50% in size
How it was run: as §3

[8] = A CellTox Green Cytotoxicity Assay to monitor cytotoxicity in HepG2 cells - 8 hour (AID 1224890); also: nearly all actives have a fitted effect of over 45% in size
How it was run: as §1

[9] = qHTS assay to identify small molecule antagonists of the estrogen receptor alpha (ER-alpha) signaling pathway using the BG1 cell line in the presence of 0.1 nM 17-beta-estradiol - cell viability counter screen (AID 1259241); also: nearly all actives have a fitted effect of over 40% in size
How it was run: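 CellTiter-Fluor read (30 min, 37C) on ER-alpha/ERE-luc VM7Luc4E2 cells; 22 hr compound treatment; agonist 0.1 nM E2 final; same-well multiplex.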

[10] = A CellTox Green Cytotoxicity Assay to monitor cytotoxicity in HEK293 cells - 16 hour (AID 1224888); also: nearly all actives have a fitted effect of over 35% in size
How it was run: as §2

Measured: Potency

NC(=O)c1cc([N+](=O)[O-])cc([N+](=O)[O-])c1
not listed: [10]
inactive: all other assays above

O=C(Cc1ccccc1)OCc1ccccc1
not listed: [10]
inactive: all other assays above

ClC(Br)Br
not listed: [8] | [10]
inactive: all other assays above

C[C@]12CC[C@H]3[C@@H](CCC4=CC(=O)CC[C@@]43C)[C@@H]1CC[C@@H]2C(=O)O
not listed: [10]
inactive: all other assays above

CC(C)[N+](=O)[O-]
not listed: [8] | [10]
inactive: all other assays above

COc1cc(OC)nc(Sc2cccc(Cl)c2C(=O)O)n1
not listed: [10]
inactive: all other assays above

COc1cc(OC)nc(Oc2cccc(Oc3nc(OC)cc(OC)n3)c2C(=O)O)n1
not listed: [10]
inactive: all other assays above

CC(C(=O)c1ccccc1)N(C)C (stereo unspecified)
not listed: [10]
inactive: all other assays above

Nc1c(Br)cc([N+](=O)[O-])cc1[N+](=O)[O-]
not listed: [5]
inactive: all other assays above

CCCSC(=O)Cl
not listed: [10]
inactive: all other assays above

O=C(Nc1ccccc1)c1ccccc1I
not listed: [5]
inactive: all other assays above

Cc1ccccc1CO[C@@H]1C[C@@]2(C(C)C)CC[C@]1(C)O2
not listed: [5]
inactive: all other assays above

O=C1OC(=O)C2C1C1(Cl)C(Cl)=C(Cl)C2(Cl)C1(Cl)Cl (stereo unspecified)
not listed: [5] | [8]
inactive: all other assays above

CS(=O)(=O)c1cc(C(F)(F)F)ccc1C(=O)c1cnoc1C1CC1
not listed: [5] | [7]
inactive: all other assays above

O=[N+]([O-])c1cccc(O)c1
not listed: [5]
inactive: all other assays above

CC1(C)CON(Cc2ccccc2Cl)C1=O
not listed: [5]
inactive: all other assays above

CC1=C(C(=O)Nc2ccccc2)S(=O)(=O)CCO1
not listed: [5]
inactive: all other assays above

CCS(=O)(=O)CCSP(=O)(OC)OC
not listed: [5]
inactive: all other assays above

CN/C(=N\[N+](=O)[O-])NCC1CCOC1 (stereo unspecified)
not listed: [5] | [10]
inactive: all other assays above
